Consider 40 compounds from PubChem BioAssay.

The structures appear in SMILES notation. Inconclusive results are not listed. A number with no mark means an inactive call. The source made the active and inactive calls.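 The calls were made as follows, unless noted: active = viability at or below 27.92% in each of two runs, the all-compound median minus 4 SD; inconclusive = no clear call, values can overlap the other calls; inactive = the rest.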

The term viability denotes a read-out of living cells in per cent, often relative to untreated cells.

One test can be described thus: growth suppression of beta-catenin knockout HCT116, pilot screen, human colon tumor cells (AID 823;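 active = cell viability at or below a set limit in both duplicate runs, the limit being the all-compound median minus 4 SD, cut at about 23% in these data, passing the limit was not always enough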;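 also: 0% = wells killed by 20 µM Hyamine and 100% = untreated DMSO cell wells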). The settings on record: CellTiter-Glo, 60 h, at 10 µM, hits give low values.
As for `Cc1sc2nc(SCC(=O)OC(C)C)n(C)c(=O)c2c1C`, the viability is 105%.
In the case of `O=C(O)CCc1n[nH]c(=S)[nH]c1=O`, the viability was 102%.
Turning to `COc1ccc(N2CCN(CCCNS(=O)(=O)c3ccc4c(c3)oc(=O)n4C)CC2)cc1`, the viability is 94.3%.
Regarding `CCOc1cccc(NC(=O)c2ccc(S(=O)(=O)N3CCCC3)cc2)c1`, the viability is 87.5%.
`O=C(CSc1nc2c(c(=O)n1-c1ccc(Br)cc1)SCC2)NCC1CCCO1` (stereo not drawn): the viability was 97.9%.
For `COc1cccc(N2C(=O)C3ON(c4ccccc4)C(c4cccs4)C3C2=O)c1` (stereo not drawn), the viability was 107%.
With `CC(C)n1c(CCC(=O)O)ccc1-c1ccccc1`, the viability is 96%.
Turning to `Cn1c(C(=O)NC2CCCCC2)cc2c(=O)n(C)c3ccccc3c21`, the viability was 88%.
Same read-out and setting: as for `Cc1c(C(=O)NCC2CCCO2)sc2nc(-c3ccc(F)cc3)cn12` (stereo not drawn), the figure is 95.2%; as for `CCCCOC(=O)CCc1n[nH]c(=O)[nH]c1=O`, 99.8%; as for `Cc1ccc(C(c2sc3ncnn3c2O)N2CCC(C)CC2)cc1` (stereo not drawn), 102%.
Take `C=CCc1ccccc1OCC(O)CN1CCN(c2ccccc2OC)CC1` (stereo not drawn): the viability was 56.3%.
Consider `CC(=O)NCC(=O)NC1(C(=O)NC2CCCC2)CCCCC1`, for which the viability was 97.8%.
Consider `CCN1CCN(C(CNS(=O)(=O)c2ccc(OC)cc2)c2cccnc2)CC1` (stereo not drawn), for which the viability was 105%.
Turning to `CCCNC(=O)Cc1cc(=O)[nH]c(=O)[nH]1`, the viability is 105%.
For the compound `O=C(Nc1ccccc1)OCCOc1ccccc1`, the viability was 91.7%.
For `Cc1nc2ccc(S(=O)(=O)NC(C(=O)NC3CCCC3)C(C)C)cc2s1` (stereo not drawn), the viability is 102%.
On to `COc1ccc(OC)c(C2CC(=O)N3CN(c4ccccc4)CSC3=C2C#N)c1` (stereo not drawn), for which the viability is 96.2%.
Consider `Brc1ccc(-c2nnc(-c3ccccc3Br)o2)cc1`, for which the viability was 87.9%.
As to `CC12C(=O)N(c3ccccn3)C(=O)C1C1C=CC2C1` (stereo not drawn), the viability is 96.6%.
Same read-out and setting: the result for `Cc1c(C(=O)NCC2CCCO2)sc2nc(-c3ccccc3)cn12` (stereo not drawn) reads 109%; that for `Cc1ccc(C)c(C(=O)COC(=O)c2ccc(Br)o2)c1`, 94.2%; that for `CCOc1ccc(NS(=O)(=O)c2ccc3[nH]c(=O)oc3c2)cc1`, 101%.

The nature of another test: growth suppression of PTEN-deleted HCT116, pilot screen, cell-based, HCT116 clonal line, CellTiter-Glo (AID 824).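 Also: 0% = 20 µM Hyamine control and 100% = vehicle cell control.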 The settings on record: 60 h, at 10 µM, hits give low values.
In the case of `CCN(CC)CCCNC(=O)c1cc2c(-c3ccc(Cl)cc3)nn(C)c2s1`, the viability is 1.82% (active).
On the same count and under the same terms, the result for `O=C(NC1CCCC1)C(c1ccc(Cl)cc1)N1CCOCC1` (stereo not drawn) reads 93%; that for `COC(=O)c1ccc2c(c1)NC(=O)C1CCCN21` (stereo not drawn), 89.8%; that for `O=C(Nc1ccc2c(c1)OCO2)c1ccncc1`, 90.1%.
As for `COc1ccc(C2C3=C(CC(c4ccco4)CC3=O)Nc3ccccc3N2C(C)=O)cc1` (stereo not drawn), the viability is 102%.
As to `COc1cc(NC(=O)c2cc(C(C)C)on2)cc(OC)c1OC`, the viability is 94.5%.
Take `COc1ccc2ccccc2c1C1CC(=O)N2CN(C3CCCCC3)CSC2=C1C#N` (stereo not drawn): the viability is 76.4%.
For the compound `CCC(=O)c1ccc(OCC(=O)Nc2nn3cnnc3s2)cc1`, the viability was 102%.
Turning to `CCOC(=O)N1CCC(Nc2c(N3CCN(c4cc(Cl)ccc4C)CC3)c(=O)c2=O)CC1`, the viability was 72.3%.
Turning to `c1ccc(Sc2nc(N3CCCCC3)nc(N3CCCCC3)n2)nc1`, the viability is 86.5%.
With `Cn1c(=O)c2c(nc(NCc3ccccc3)n2Cc2ccc(F)cc2)n(C)c1=O`, the viability is 54.1%.
As to `COc1ccc(-n2nnc3c(=O)n(CC(=O)N4CCCCC4)cnc32)cc1`, the viability was 94.6%.
As for `CCN(CC)CC(=O)Nc1cc(C)c2c(=O)oc3ccccc3c2n1`, the viability is 91.6%.
For the compound `Nn1c(SCc2ccccc2)nnc1-c1ccco1`, the viability was 93%.
Still for that read-out and setting: the result for `c1ccc(OCc2nnc3sc(C4COc5ccccc5O4)nn23)cc1` (stereo not drawn) reads 90%.
`Cn1cnnc1SCc1ccc(C#N)cc1Cl`: the viability is 97.8%.
On the same count and under the same terms, as for `CCOc1ccc(C2C(C(=O)NC)=C(C)Nc3nc4ccccc4n32)cc1OC` (stereo not drawn), the figure is 103%; as for `Cc1sc2nc(SCC(=O)OC(C)C)n(C)c(=O)c2c1C`, 94.8%; as for `O=C(O)CCc1n[nH]c(=S)[nH]c1=O`, 106%.
For `COc1ccc(N2CCN(CCCNS(=O)(=O)c3ccc4c(c3)oc(=O)n4C)CC2)cc1`, the viability is 97.4%.
For the compound `CCOc1cccc(NC(=O)c2ccc(S(=O)(=O)N3CCCC3)cc2)c1`, the viability was 82.1%.
On the same count and under the same terms, the result for `O=C(CSc1nc2c(c(=O)n1-c1ccc(Br)cc1)SCC2)NCC1CCCO1` (stereo not drawn) reads 101%.
On the same count and under the same terms, the result for `COc1cccc(N2C(=O)C3ON(c4ccccc4)C(c4cccs4)C3C2=O)c1` (stereo not drawn) reads 97.8%; that for `CC(C)n1c(CCC(=O)O)ccc1-c1ccccc1`, 101%.
Still for that read-out and setting: the result for `Cn1c(C(=O)NC2CCCCC2)cc2c(=O)n(C)c3ccccc3c21` reads 73.8%.
Regarding `Cc1c(C(=O)NCC2CCCO2)sc2nc(-c3ccc(F)cc3)cn12` (stereo not drawn), the viability was 97.3%.
Regarding `CCCCOC(=O)CCc1n[nH]c(=O)[nH]c1=O`, the viability is 99%.
`Cc1ccc(C(c2sc3ncnn3c2O)N2CCC(C)CC2)cc1` (stereo not drawn): the viability was 90.2%.
Regarding `C=CCc1ccccc1OCC(O)CN1CCN(c2ccccc2OC)CC1` (stereo not drawn), the viability is 63.5%.
Same read-out and setting: the result for `CC(=O)NCC(=O)NC1(C(=O)NC2CCCC2)CCCCC1` reads 99.6%; that for `CCN1CCN(C(CNS(=O)(=O)c2ccc(OC)cc2)c2cccnc2)CC1` (stereo not drawn), 98.2%.
As to `CCCNC(=O)Cc1cc(=O)[nH]c(=O)[nH]1`, the viability was 101%.
Still for that read-out and setting: as for `O=C(Nc1ccccc1)OCCOc1ccccc1`, the figure is 100%.
Turning to `Cc1nc2ccc(S(=O)(=O)NC(C(=O)NC3CCCC3)C(C)C)cc2s1` (stereo not drawn), the viability was 101%.
As for `COc1ccc(OC)c(C2CC(=O)N3CN(c4ccccc4)CSC3=C2C#N)c1` (stereo not drawn), the viability was 94.5%.
For the compound `Brc1ccc(-c2nnc(-c3ccccc3Br)o2)cc1`, the viability was 79.2%.
Still for that read-out and setting: as for `CC12C(=O)N(c3ccccn3)C(=O)C1C1C=CC2C1` (stereo not drawn), the figure is 92%.
`Cc1c(C(=O)NCC2CCCO2)sc2nc(-c3ccccc3)cn12` (stereo not drawn): the viability is 95.1%.
Turning to `Cc1ccc(C)c(C(=O)COC(=O)c2ccc(Br)o2)c1`, the viability was 86.2%.
Still for that read-out and setting: the result for `CCOc1ccc(NS(=O)(=O)c2ccc3[nH]c(=O)oc3c2)cc1` reads 92.6%.
